Active and inactive are the calls of the source. How the source made its calls: active means hit-call score of the fitted dose curve at least 0.9, where 1 is the maximum; inactive means score below 0.9.
Experiment: ATG_M_61_CIS: Attagene CIS-FACTORIAL HepG2 Assay for M61 Transcription Factor (Internal Marker) (AID 2282937)
Settings: HepG2 Attagene CIS-FACTORIAL M61 internal marker reporter; actives raise or lower the signal
Procedure: ATG_CIS is a cell-based, multiplexed-readout assay that uses HepG2, a human liver cell line, with measurements taken at 24 hours after chemical dosing in a 24-well plate.ATG_M_61_CIS is one of 52 assay component(s) measured or calculated from the ATG_CIS assay. It is designed to make measurements of mRNA induction, a form of inducible reporter, as detected with fluorescence intensity signals by Reverse transcription polymerase chain reaction (RT-PCR) and Capillary electrophoresis technology.Data from the assay component ATG_M_61_CIS was analyzed into 1 assay endpoint. This assay endpoint, ATG_M_61_CIS, was analyzed with bidirectional fitting relative to DMSO as the negative control and baseline of activity. Using a type of inducible reporter, measures of mRNA for gain or loss-of-signal activity can be used to understand the background control at the transcription factor-level as they relate to the gene . Furthermore, this assay endpoint can be referred to as a secondary readout, because this assay has produced multiple assay endpoints where this one serves a background control function. To generalize the intended target to other relatable targets, this assay endpoint is annotated to the background measurement intended target family, where the subfamily is internal marker.
Human liver HepG2 cells are transiently transfected with multiple reporter transcription units (MRTUs) in 6-well plates using FuGene 6 reagent (Roche; 3 ml FuGene/1 mg DNA). The MRTU constructs are regulated by a cis-regulating element (promoter). […] A major difference between the CIS and TRANS system is that in CIS activities of endogenous TFs are measured, whereas the TRANS assay evaluates changes in activities of exogenous, chimeric NR-Gal4 proteins. […] At the end of 24 hour incubation, total RNA was isolated using TriZol reagent (Invitrogen). The isolated RNA is then reverse-transcribed using oligo(dT) primer and Mo-MLV reverse transcriptase (Invitrogen) with DNAse I (Ambion) treatment for 30 min. The one-tenth of the produced cDNA was amplified by PCR using Taq DNA polymerase (Invitrogen) and two reporter sequence-specific primers. The PCR products were fluorescently labeled by primer extension with 6-arboxyfluorescein (6-FAM) 5'-labeled reporter sequence-specific primer (2 min at 95 C, 20 s at 68 C and 10 min at 72 C) and these products were digested with 5U of HpaI (New England Biolabs) for 2h at 37 C. The fragments were purified using Qiaquick PCR columns (Qiagen), analyzed on an ABI 3130xL genetic analyzer (Applied Biosystems) with peak positions identified by using a set of X-rhodamine (ROX)-labeled MapMarker1000 molecular weight standards (BioVentures). The raw capillary electrophoresis data was processed using Attagraph software (Attagene).

Row | Structure (SMILES) | outcome
1 | Cc1c(O)cccc1O | inactive
2 | CC1=CP(=O)(c2ccccc2)CC1 (stereo not given) | inactive
3 | CC(C)(CO)C(O)C(=O)NCCCO (stereo not given) | inactive
4 | CCCC(CC)c1ccccc1 (stereo not given) | inactive
5 | CC(CC(C)C)=NO | inactive
6 | O=C(Cl)c1c(Cl)c(Cl)c(C(=O)Cl)c(Cl)c1Cl | inactive
7 | O=C(Nc1ccccc1)c1cc(Cl)ccc1O | inactive
8 | CC(CC=O)CC(C)(C)C (stereo not given) | inactive
9 | CC=CC(=O)OCC(C)C | inactive
10 | CC1(C)C(=O)N(CO)C(=O)N1CO | inactive
11 | CC(C)COC(=O)CC(C(=O)OCC(C)C)S(=O)(=O)O (stereo not given) | inactive
12 | Nc1ccc(Cl)c(N)c1 | inactive
13 | c1ccc2c(c1)[nH]c1ccccc12 | inactive
14 | C=C(C)C1CC=C(C)C(OC(C)=O)C1 (stereo not given) | inactive
15 | CCc1occc(=O)c1O | inactive
16 | CCCCCCCO | inactive
17 | CCCCOCCOC(=O)COc1ccc(Cl)cc1Cl | inactive
18 | C=CC(C)(CCC=C(C)C)OC(=O)C=Cc1ccccc1 (stereo not given) | inactive
19 | C=CCCCCCCCCOC(C)=O | inactive
20 | CCCCCCOC(=O)CCCCC(=O)OCCCCCC | inactive

Row | Structure (SMILES) | outcome
21 | CC(C)(CO)COC(=O)C(C)(C)CO | inactive
22 | CCC[Si](OC)(OC)OC | inactive
23 | COc1ccc(-c2coc3cc(O)cc(O)c3c2=O)cc1 | inactive
24 | CO[Si](C)(C)OC | inactive
25 | CCCCCCCCCCCCC | inactive
26 | [Cl][Sc]([Cl])[Cl] | inactive
27 | CC(c1cc(C(C)(C)C)cc(C(C)(C)C)c1O)c1cc(C(C)(C)C)cc(C(C)(C)C)c1O | inactive
28 | CC(=O)OC/C=C(/C)CCC=C(C)C | inactive
29 | C=CCCCCCCCCC=O | inactive
30 | CC(C)[N+](C)(CCOC(=O)C1c2ccccc2Oc2ccccc21)C(C)C | inactive
31 | CC(=O)OC(C)c1ccccc1 (stereo not given) | inactive
32 | CCC1(C)C(=O)N(Cl)C(=O)N1Cl (stereo not given) | inactive
33 | CC1CCC(C(C)(C)S)C(=O)C1 (stereo not given) | inactive
34 | c1ccc(Nc2cccc3ccccc23)cc1 | inactive
35 | O=S(=O)(O)c1ccc(Nc2nc(Nc3ccc(C=Cc4ccc(Nc5nc(Nc6ccc(S(=O)(=O)O)cc6)nc(N(CCO)CCO)n5)cc4S(=O)(=O)O)c(S(=O)(=O)O)c3)nc(N(CCO)CCO)n2)cc1 | inactive
36 | C=C(C)C(=O)OCCCCCCCCCCCC | inactive
37 | Cc1cc(=O)[nH]c(=O)[nH]1 | inactive
38 | COC(=O)c1ccc(C(=O)OC)c(C(=O)OC)c1 | inactive
39 | COc1ccc(C(=O)/C(Br)=C\C(=O)O)cc1 | inactive
40 | CC(C)CO | inactive

Source: PubChem BioAssay (EPA / NIEHS)
